{"source": "the supplement of paper PMC6555819", "data": [{"system": "PPARg homodimer (NR concentration 180 nM)", "test": "PBM binding z-score (relative to random genomic background probes); higher = stronger binding; sequences stand for … in GC…GCGATTGACAGCGTAGAATGAAGG", "method_in_brief": "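Random background probes are the reference for binding z-scores. These scores derive from regression-normalized fluorescence on custom Agilent 4×180K protein-binding microarrays incubated 1 h with ligand-free nuclear receptor dimers. Binding was detected with antibodies against each partner (one per run).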", "values": [{"sequence": "GCTAGTTGGTCAGTAAATGGTCACACACCGGTCG", "PBM binding z-score": 0.621}, {"sequence": "AGCTCTAGGTAAAAGTTCAGTGAATCCCGAGGAT", "PBM binding z-score": 0.844}, {"sequence": "TAGCCTAGGTCATTCAGGGGCCAGTATGGAAAGC", "PBM binding z-score": 2.13}, {"sequence": "TAGCCTAGGTCATAGGCCAGTATACCACGCGAAC", "PBM binding z-score": 1.91}, {"sequence": "CAATCTAGGTCAAAGGTCAAAGTCGAGCCAACCA", "PBM binding z-score": 3.41}, {"sequence": "AGACAAAGTTCAGGACGAGGTAACGTAAAGCACG", "PBM binding z-score": 1.38}, {"sequence": "CCTGCTAGTTCATGGTCAGCTAATCTACAGTATG", "PBM binding z-score": -0.0541}, {"sequence": "TCTCGGAGGACACGAAAAGTCAGAGCTCGACATC", "PBM binding z-score": 0.0166}, {"sequence": "TGACTGAGGTTAAAGATCAGGGAACGTGGCGTCG", "PBM binding z-score": 0.216}, {"sequence": "TATACAGGGTCTAAGGCCAGAGTACGAATGTCGA", "PBM binding z-score": 0.023}, {"sequence": "ATCTGTAGGTTATCGGGTCATTCAGTTTGCGCAT", "PBM binding z-score": 2.43}, {"sequence": "GCTGCTCGGTCAACTGATGGTCAGCTAAAGCTCG", "PBM binding z-score": -0.156}, {"sequence": "CCTTACAGGTCACGAGGTTATAGCACGACGAGCG", "PBM binding z-score": 3.54}, {"sequence": "GCTGCTAGGTCGACTGATGGTCAGCTAAAGCTCG", "PBM binding z-score": -0.687}, {"sequence": "TAGCCTAAGTCATGGGCCAGTATACCACGCGAAC", "PBM binding z-score": -0.397}, {"sequence": "CAAACTAGGTCAAAGGTCAAAGCCGAGCCAACCA", "PBM binding z-score": 4.45}, {"sequence": "TCTAGTTGGTCAAAGGCCACACACTCGAAATGCG", "PBM binding z-score": 1.01}, {"sequence": "AGATTGAGGTTACCAAAGATCAGGGAAACGCTTG", "PBM binding z-score": 0.218}, {"sequence": "CCTAGCAGGCCACGGTCACTCAAGCATTTCGCTT", "PBM binding z-score": 0.115}, {"sequence": "AGAATGAGGTTACCAGAGATCAGGGAAACGCTTG", "PBM binding z-score": 0.651}, {"sequence": "CCTACTGGGCCAATGTCATTGATCAGTCAAAGCA", "PBM binding z-score": -0.246}, {"sequence": "CCTACTGGGCCAACAAGGTCATTGATGCCGATAA", "PBM binding z-score": 2.24}]}]}
